What all share (details): mRNA level, 48 h; actives raise or lower the signal
Read-out in assay [1]: Cytochrome P450 7A1 (Homo sapiens) (UniProt P22680)
The assay is described as follows: LTEA_HepaRG_CYP7A1: Life Technologies and Expression Analysis (LTEA) Assay for Cytochrome P450 7A1 (CYP7A1) using HepaRG (AID 2283496). In outline:
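HepaRG, 48 h exposure, 8-pt half-log series from 100 uM, 0.5% DMSO vehicle, duplicates. Readout: TaqMan qRT-PCR mRNA vs three housekeeping genes; bidirectional curve fit against DMSO baseline.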

Read-out in assay [2]: Glutathione S-Transferase (GSTA2), GSTA2 (gene 2939)
As to the kind of experiment: LTEA_HepaRG_GSTA2: Life Technologies and Expression Analysis (LTEA) Assay for Glutathione S-Transferase (GSTA2) using HepaRG (AID 2283497). In outline: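 GSTA2 transcript levels came from Fluidigm TaqMan qRT-PCR normalized to three housekeeping genes, fitted in both directions against DMSO. HepaRG cultures received chemicals for 48 h in serum-free induction medium (0.5% DMSO), 8 half-log concentrations up to 100 uM, duplicate.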

Read-out in assay [3]: Glutamate-cysteine ligase catalytic (GCLC), GCLC (gene 2729)
The assay is described as follows: LTEA_HepaRG_GCLC: Life Technologies and Expression Analysis (LTEA) Assay for Glutamate-cysteine ligase catalytic (GCLC) using HepaRG (AID 2283498). In outline:
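Expression by TaqMan qRT-PCR, normalized to three housekeeping genes (ACTB, GAPDH, POLR2A), with up- or down-regulation fitted against DMSO. HepaRG cells dosed in duplicate for 48 h with 8 half-log concentrations up to 100 uM, vehicle 0.5% DMSO.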

Read-out in assay [4]: growth arrest and DNA damage 45 (GADD45G), GADD45G (gene 10912)
As to the kind of experiment: LTEA_HepaRG_GADD45G: Life Technologies and Expression Analysis (LTEA) Assay for growth arrest and DNA damage 45 (GADD45G) using HepaRG (AID 2283499). Put shortly:
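Human hepatic HepaRG line treated 48 h with chemicals (eight concentrations, half-log steps from 100 uM); transcript induction or repression of GADD45G scored by qRT-PCR versus DMSO vehicle.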

Read-out in assay [5]: Glutamate-cysteine ligase regulatory (GCLM), GCLM (gene 2730)
The assay is described as follows: LTEA_HepaRG_GCLM: Life Technologies and Expression Analysis (LTEA) Assay for Glutamate-cysteine ligase regulatory (GCLM) using HepaRG (AID 2283500). Put shortly: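 Endpoint is GCLM transcript level by qRT-PCR, normalized to three housekeeping genes, after 48 h chemical exposure of human HepaRG cells (0.5% DMSO vehicle, top 100 uM, half-log dilutions). Fitting was bidirectional relative to DMSO.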

Read-out in assay [6]: Heat shock 70 kDa protein 1 (HSPA1A), gene 3303
As to the kind of experiment: LTEA_HepaRG_HSPA1A: Life Technologies and Expression Analysis (LTEA) Assay for Heat shock 70 kDa protein 1 (HSPA1A) using HepaRG (AID 2283502). In outline: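 Cells were plated and cultured for 48 h, then switched to serum-free induction medium. Chemicals were added at eight half-log concentrations up to 100 uM for 48 h. RNA was then isolated and HSPA1A measured by qRT-PCR with bidirectional curve fitting against DMSO.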

Read-out in assay [7]: Hypoxia-inducible factor 1-alpha (Homo sapiens) (UniProt Q16665)
As to the kind of experiment: LTEA_HepaRG_HIF1A: Life Technologies and Expression Analysis (LTEA) Assay for Hypoxia-inducible factor 1 (HIF1A) Trancription factor using HepaRG (AID 2283503). Put shortly:
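HIF1A transcript level read by qRT-PCR (ACTB, GAPDH, POLR2A normalization) after 48 h chemical exposure of HepaRG cultures. Eight half-log concentrations, top 100 uM, 0.5% DMSO vehicle, duplicates; bidirectional curve fit against DMSO baseline.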

Read-out in assay [8]: 3-Hydroxy-3-Methylglutaryl-CoA Synthase 2 (HMGCS2), HMGCS2 (gene 3158)
As to the kind of experiment: LTEA_HepaRG_HMGCS2: Life Technologies and Expression Analysis (LTEA) Assay for 3-Hydroxy-3-Methylglutaryl-CoA Synthase 2 (HMGCS2) using HepaRG (AID 2283504). Put shortly: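 Expression of HMGCS2 in human HepaRG liver cells is measured by qRT-PCR 48 h after dosing (highest 100 uM, half-log series, 0.5% DMSO). Values come from bidirectional concentration-response fitting with DMSO as baseline.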

Read-out in assay [9]: HGF (gene 3082)
The assay is described as follows: LTEA_HepaRG_HGF: Life Technologies and Expression Analysis (LTEA) Assay for Hepatocyte Growth Facto (HGF) using HepaRG (AID 2283505). In outline: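 Gain or loss of HGF mRNA in human HepaRG liver cells after 48 h chemical exposure; eight concentrations up to 100 uM with 0.5% DMSO vehicle, quantified by TaqMan qRT-PCR.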

Read-out in assay [10]: Insulin Like Growth Factor 1 (IGF1), IGF1 (gene 3479)
The assay is described as follows: LTEA_HepaRG_IGF1: Life Technologies and Expression Analysis (LTEA) Assay for Insulin Like Growth Factor 1 (IGF1) using HepaRG (AID 2283506). Put shortly: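 Cells are thawed, plated and cultured 48 h, then exposed in duplicate to chemical (highest 100 uM, half-log steps, 0.5% DMSO) for another 48 h. Total RNA is analysed by Fluidigm qRT-PCR for IGF1 expression relative to vehicle.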

Read-out in assay [11]: Intercellular Adhesion Molecule 1 (ICAM1), ICAM1 (gene 3383)
The assay is described as follows: LTEA_HepaRG_ICAM1: Life Technologies and Expression Analysis (LTEA) Assay for Intercellular Adhesion Molecule 1 (ICAM1) using HepaRG (AID 2283507). In outline:
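Gain or loss of transcript in HepaRG hepatic cells is quantified by qRT-PCR after 48 h chemical exposure (up to 100 uM, half-log steps), with DMSO as baseline.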

Read-out in assay [12]: Insulin-like growth factor-binding protein 1 (IGFBP1), IGFBP1 (gene 3484)
The assay is described as follows: LTEA_HepaRG_IGFBP1: Life Technologies and Expression Analysis (LTEA) Assay for Insulin-like growth factor-binding protein 1 (IGFBP1) using HepaRG (AID 2283508). Put shortly:
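mRNA induction or loss was quantified by qRT-PCR after 48 h chemical exposure of human HepaRG cells, with 0.5% DMSO as vehicle and baseline. Concentration-response over eight points up to 100 uM.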

Read-out in assay [13]: Interleukin 6 (IL6), IL6 (gene 3569)
The assay is described as follows: LTEA_HepaRG_IL6: Life Technologies and Expression Analysis (LTEA) Assay for Interleukin 6 (IL6) using HepaRG (AID 2283509). In outline: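 Transcript levels, normalized to three housekeeping genes, were quantified by qRT-PCR after 48 h chemical treatment of HepaRG cells. Eight-point half-log series from 100 uM in 0.5% DMSO, duplicates. Fitted both directions against DMSO baseline.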

Read-out in assay [14]: Interleukin 6 Receptor (IL6R), IL6R (gene 3570)
The assay is described as follows: LTEA_HepaRG_IL6R: Life Technologies and Expression Analysis (LTEA) Assay for Interleukin 6 Receptor (IL6R) using HepaRG (AID 2283510).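 As to AC50: differentiated human HepaRG liver cells in serum-free induction medium.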 In outline:
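Cells were thawed, plated and cultured 48 h, then medium was changed to serum-free induction medium. Chemicals were added in duplicate (100 uM top, half-log steps, 0.5% DMSO) for 48 h. Lysates were analyzed by qRT-PCR for IL6R expression.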

Read-out in assay [15]: Potassium channel subfamily K member 1 (KCNK1), KCNK1 (gene 3775)
As to the kind of experiment: LTEA_HepaRG_KCNK1: Life Technologies and Expression Analysis (LTEA) Assay for Potassium channel subfamily K member 1 (KCNK1) using HepaRG (AID 2283511). Put shortly: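 KCNK1 transcript measured by TaqMan qRT-PCR against three housekeeping genes, after HepaRG cells were treated 48 h with eight half-log concentrations (top 100 uM, 0.5% DMSO). Curves fitted bidirectionally relative to vehicle.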

Read-out in assay [16]: Keratin 19 (KRT19), KRT19 (gene 3880)
As to the kind of experiment: LTEA_HepaRG_KRT19: Life Technologies and Expression Analysis (LTEA) Assay for Keratin 19 (KRT19) using HepaRG (AID 2283512). Put shortly:
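Gene-expression endpoint in the human liver line HepaRG after 48 h exposure to up to 100 uM test chemical with 0.5% DMSO vehicle; KRT19 mRNA by qRT-PCR, analyzed bidirectionally versus DMSO.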

Read-out in assay [17]: JUN Transcription Factor, JUN (gene 3725)
The assay is described as follows: LTEA_HepaRG_JUN: Life Technologies and Expression Analysis (LTEA) Assay for JUN Transcription Factor using HepaRG (AID 2283513). Put shortly:
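Read-out is JUN transcript level by TaqMan qRT-PCR, normalized to ACTB, GAPDH and POLR2A, after 48 h chemical treatment of HepaRG cells. Concentration-response spanned eight half-log points up to 100 uM in 0.5% DMSO.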

Read-out in assay [18]: Glutathione S-transferase M3 (GSTM3), GSTM3 (gene 2947)
As to the kind of experiment: LTEA_HepaRG_GSTM3: Life Technologies and Expression Analysis (LTEA) Assay for Glutathione S-transferase M3 (GSTM3) using HepaRG (AID 2283501). In outline:
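Changes in GSTM3 expression, an oxidative-stress marker, were scored by bidirectional curve fitting against 0.5% DMSO vehicle. Human HepaRG cultures received chemicals for 48 h in duplicate, highest concentration 100 uM with half-log dilutions.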

The source of these data is PubChem BioAssay (EPA / NIEHS).

As usually defined, the AC50 is the midpoint of the concentration-response curve, whichever way the signal moves.

Activity calls are given as the source filed them. The calls were made as follows: active = hit-call score of the fitted dose curve at least 0.9, where 1 is the maximum; inactive = score below 0.9.

Chain of Hypoxia-inducible factor 1-alpha (Homo sapiens) (Q16665 whole entry, looked up): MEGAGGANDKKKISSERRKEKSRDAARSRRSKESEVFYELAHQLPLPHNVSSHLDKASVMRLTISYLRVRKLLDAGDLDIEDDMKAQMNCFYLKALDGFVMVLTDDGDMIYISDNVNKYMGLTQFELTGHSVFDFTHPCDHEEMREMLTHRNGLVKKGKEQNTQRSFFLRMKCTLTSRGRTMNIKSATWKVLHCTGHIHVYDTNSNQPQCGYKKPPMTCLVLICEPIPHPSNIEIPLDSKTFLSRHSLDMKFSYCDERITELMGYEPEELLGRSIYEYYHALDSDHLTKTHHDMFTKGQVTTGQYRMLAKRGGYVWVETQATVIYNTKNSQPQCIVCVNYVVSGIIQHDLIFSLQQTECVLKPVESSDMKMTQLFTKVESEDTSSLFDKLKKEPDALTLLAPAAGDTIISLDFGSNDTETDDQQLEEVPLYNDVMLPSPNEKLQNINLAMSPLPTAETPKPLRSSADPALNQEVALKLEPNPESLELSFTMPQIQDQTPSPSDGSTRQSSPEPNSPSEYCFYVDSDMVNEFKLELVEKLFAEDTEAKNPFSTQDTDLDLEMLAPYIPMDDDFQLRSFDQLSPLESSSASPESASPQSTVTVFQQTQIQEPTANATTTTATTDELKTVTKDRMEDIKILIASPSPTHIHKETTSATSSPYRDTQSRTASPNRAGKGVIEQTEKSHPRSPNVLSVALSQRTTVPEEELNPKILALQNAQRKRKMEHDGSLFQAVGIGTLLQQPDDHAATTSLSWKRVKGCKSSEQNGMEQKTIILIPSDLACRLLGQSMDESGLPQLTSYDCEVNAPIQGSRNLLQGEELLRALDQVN

Turning to `O=C(O)C1(C(=O)Nc2ccc(Cl)cc2Cl)CC1`, the concentration at half-maximal activity (AC50) in assay [1] is 77.8 µM (active); in assay [2], 48.8 µM (active); in assay [3] it was 50 µM (active); in assay [4], 90.1 µM (active); in assay [7] it was 50 µM (active); in assay [8], 81 µM (active). For the same molecule, the molecule was called inactive in [5], in assay [6], in assay [9], in [10], in [11] and in assay [12]. For the same molecule, the call in [13], in assay [14], in assay [15], in assay [16] and in assay [17] was inactive.
Consider `CCCN(CCC)c1c([N+](=O)[O-])cc(C(F)(F)F)c(N)c1[N+](=O)[O-]`, for which the concentration at half-maximal activity (AC50) was 36.6 µM (active) in assay [1]; 28.6 µM (active) in [5]; 50 µM (active) in [6]; 33.3 µM (active) in assay [8]; 22.7 µM (active) in [10]. Further, the result in assay [2], in assay [3], in assay [4], in assay [7], in [9] and in [11] was inactive. The molecule was called inactive in assay [12], in [13], in assay [14], in [15], in assay [16] and in [17].
On to `O=C(c1ccc(O)cc1O)c1ccc(O)cc1O`, for which the molecule was classed as inactive in assay [1], in assay [2], in assay [3], in [4], in [5] and in assay [6]. The outcome in [7], in assay [8], in assay [9], in assay [10], in [11] and in assay [12] was inactive. In addition, the outcome in [13], in assay [14], in assay [15], in assay [16] and in assay [17] was inactive.
`COCCO`: the call in assay [2], in assay [3], in assay [4], in [5], in assay [6] and in assay [7] was inactive. Further, the outcome in assay [8], in assay [9], in [10], in assay [11], in [12] and in [13] was inactive. The outcome in assay [14], in [15], in assay [16] and in assay [17] was inactive.
In the case of `COC(=O)c1ccccc1C(=O)O`, the call in assay [1], in assay [2], in assay [3], in assay [4], in assay [5] and in assay [6] was inactive. In addition, the molecule was called inactive in assay [7], in [8], in [9], in assay [10], in [11] and in [13]. Besides, the result in assay [14], in assay [15], in assay [16] and in [17] was inactive.
On to `c1ccc2[nH]c(-c3cscn3)nc2c1`, for which the call in assay [1], in [2], in assay [4], in [5], in assay [6] and in assay [7] was inactive. The outcome in assay [8], in [9], in assay [10], in assay [11], in [13] and in assay [14] was inactive. Further, the result in [15] and in assay [17] was inactive. In addition, the AC50 in assay [3] is 50 µM (active); in assay [12] it was 29 µM (active); in assay [16], 35.2 µM (active).
Turning to `N#CSCSc1nc2ccccc2s1`, the call in assay [1], in assay [3], in assay [4], in assay [5], in assay [18] and in assay [6] was inactive. Moreover, the outcome in assay [7], in [8], in assay [9], in assay [11], in assay [12] and in assay [13] was inactive. Besides, the call in assay [15], in [16] and in assay [17] was inactive. Moreover, the half-maximal activity concentration (AC50) in [2] was 86 µM (active); in [10] it was 77.2 µM (active); in assay [14], 84 µM (active).
